# The sample as a whole holds a higher share of the strongest signals than the screen did.
# Assays:
# Assay in all cases: glycan array binding signal (z-score within array); higher = stronger binding
# Settings in all cases: glycan notation: IUPAC condensed, linker removed
# [1] = molecular target: Fuc(a1-2)Gal(b1-3)GalNAc(b1-3)Gal
# Summary of the method: (§1)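 Glycan array binding is given as a within-array Z-score, which can be read as non-binding when negative. The arrays, 3228 of them, came from the Consortium for Functional Glycomics database and were retained only where the protein sequence was available. Z-scores were averaged across arrays of the same protein sequence at different concentrations or buffers and across linkers.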
# Fuc(a1-2)Gal(b1-3)GlcNAc = molecular target: Fuc(a1-2)Gal(b1-3)GlcNAc
# Summary of the method: as §1
# [2] = molecular target: Fuc(a1-2)Gal(b1-3)GlcNAc(b1-3)Gal(b1-4)Glc
# Summary of the method: as §1
# [3] = molecular target: Fuc(a1-2)Gal(b1-3)GlcNAc6S
# Summary of the method: as §1
# Fuc(a1-2)Gal(b1-4)Glc6S = molecular target: Fuc(a1-2)Gal(b1-4)Glc6S
# Summary of the method: as §1
# [4] = molecular target: Fuc(a1-2)[Gal(a1-3)]Gal(b1-3)GalNAc
# Summary of the method: as §1
# [5] = molecular target: Fuc(a1-2)[GalNAc(a1-3)]Gal(b1-3)GlcNAc(b1-6)GalNAc
# Summary of the method: as §1
# Fuc(a1-3)GlcNAc = molecular target: Fuc(a1-3)GlcNAc
# Summary of the method: as §1
# Gal(a1-3)Gal(b1-3)GlcNAc = molecular target: Gal(a1-3)Gal(b1-3)GlcNAc
# Summary of the method: as §1
# [6] = molecular target: Gal(a1-3)Gal(b1-3)GlcNAc(b1-6)GalNAc
# Summary of the method: as §1
# [7] = molecular target: Gal(a1-4)Gal(b1-3)GlcNAc(b1-2)Man(a1-3)[Gal(a1-4)Gal(b1-3)GlcNAc(b1-2)Man(a1-6)]Man(b1-4)GlcNAc(b1-4)GlcNAc
# Summary of the method: as §1
# Gal(a1-6)Glc = molecular target: Gal(a1-6)Glc
# Summary of the method: as §1
# Gal(b1-3)Gal(b1-4)GlcNAc = molecular target: Gal(b1-3)Gal(b1-4)GlcNAc
# Summary of the method: as §1
# [8] = molecular target: Gal(b1-3)GlcNAc(b1-2)Man(a1-3)[Gal(b1-3)GlcNAc(b1-2)Man(a1-6)]Man(b1-4)GlcNAc(b1-4)GlcNAc
# Summary of the method: as §1
# [9] = molecular target: Gal(b1-3)GlcNAc(b1-2)Man(a1-3)[GlcNAc(b1-4)][Gal(b1-3)GlcNAc(b1-2)Man(a1-6)]Man(b1-4)GlcNAc(b1-4)GlcNAc
# Summary of the method: as §1
# [10] = molecular target: Gal(b1-3)GlcNAc(b1-3)Gal(b1-3)GlcNAc
# Summary of the method: as §1
# [11] = molecular target: Gal(b1-3)[Neu5Ac(a2-6)]GlcNAc(b1-6)Gal(b1-4)Glc
# Summary of the method: as §1
# [12] = molecular target: Gal(b1-4)GlcNAc(a1-6)Gal(b1-4)GlcNAc
# Summary of the method: as §1
# [13] = molecular target: Gal(b1-4)GlcNAc(b1-2)Man(a1-3)Man(b1-4)GlcNAc(b1-4)GlcNAc
# Summary of the method: as §1
# [14] = molecular target: Gal(b1-4)GlcNAc(b1-2)Man(a1-3)[Gal(b1-4)GlcNAc(b1-2)Man(a1-6)]Man(b1-4)GlcNAc(b1-4)GlcNAc
# Summary of the method: as §1
# [15] = molecular target: Gal(b1-4)GlcNAc(b1-2)Man(a1-3)[Man(a1-6)]Man(b1-4)GlcNAc(b1-4)GlcNAc
# Summary of the method: as §1
# [16] = molecular target: Gal(b1-4)GlcNAc(b1-3)Gal(b1-3)GalNAc
# Summary of the method: as §1
# [17] = molecular target: Gal(b1-4)GlcNAc(b1-3)Gal(b1-4)GlcNAc(b1-3)GalNAc
# Summary of the method: as §1
# [18] = molecular target: Gal(b1-4)GlcNAc(b1-3)Gal(b1-4)[Fuc(a1-3)]GlcNAc(b1-3)Gal(b1-4)[Fuc(a1-3)]GlcNAc
# Summary of the method: as §1
# [19] = molecular target: Gal(b1-4)GlcNAc(b1-3)[Gal(b1-4)GlcNAc(b1-6)]Gal(b1-4)GlcNAc
# Summary of the method: as §1
# [20] = molecular target: Gal(b1-4)GlcNAc(b1-3)[GlcNAc(b1-6)]Gal(b1-4)GlcNAc
# Summary of the method: as §1
# [21] = molecular target: Gal(b1-4)GlcNAc(b1-6)[Gal(b1-3)]GalNAc
# Summary of the method: as §1
# Gal(b1-6)Gal = molecular target: Gal(b1-6)Gal
# Summary of the method: as §1
# Gal3S(b1-3)GlcNAc = molecular target: Gal3S(b1-3)GlcNAc
# Summary of the method: as §1
# Gal3S(b1-4)Glc = molecular target: Gal3S(b1-4)Glc
# Summary of the method: as §1
binder,measurement,setting,value
AMA (Arum maculatun) (protein) MAKLLLLLLLPAIVGLAVPRSAAAVGSNYMLSGETLNTDGRLTNGELTLIMQVDCNLVLYHGGWQSNTANNGRDCKLTLTDFGELVIKSGTGSTVWSSGSKQSMKGNYAAVVHPEGRLVIYGPSVFKINPSGAGLNGLPLRNIPLTNNMLFSGQVLYGDGTLSARNHKLVMQGDCNMVLYGGKYGWQSNTHGNGKYCFAMLTHKGELVIRDDDFKSVWSSKSSSKQGDYVFILQDDSLAIIYGPAVFSTGSKKMISMVTN,glycan array binding signal (z-score),[1],-0.21
same,glycan array binding signal (z-score),Fuc(a1-2)Gal(b1-3)GlcNAc,-0.176
same,glycan array binding signal (z-score),[2],-0.22
same,glycan array binding signal (z-score),[3],-0.207
same,glycan array binding signal (z-score),Fuc(a1-2)Gal(b1-4)Glc6S,-0.208
same,glycan array binding signal (z-score),[4],-0.211
same,glycan array binding signal (z-score),[5],-0.216
same,glycan array binding signal (z-score),Fuc(a1-3)GlcNAc,-0.221
same,glycan array binding signal (z-score),Gal(a1-3)Gal(b1-3)GlcNAc,-0.21
same,glycan array binding signal (z-score),[6],-0.216
same,glycan array binding signal (z-score),[7],5.86
same,glycan array binding signal (z-score),Gal(a1-6)Glc,-0.214
same,glycan array binding signal (z-score),Gal(b1-3)Gal(b1-4)GlcNAc,-0.208
same,glycan array binding signal (z-score),[8],3.15
same,glycan array binding signal (z-score),[9],-0.205
same,glycan array binding signal (z-score),[10],-0.207
same,glycan array binding signal (z-score),[11],-0.198
same,glycan array binding signal (z-score),[12],-0.215
same,glycan array binding signal (z-score),[13],-0.215
same,glycan array binding signal (z-score),[14],3.36
same,glycan array binding signal (z-score),[15],0.479
same,glycan array binding signal (z-score),[16],-0.219
same,glycan array binding signal (z-score),[17],-0.149
same,glycan array binding signal (z-score),[18],-0.209
same,glycan array binding signal (z-score),[19],-0.213
same,glycan array binding signal (z-score),[20],-0.227
same,glycan array binding signal (z-score),[21],-0.212
same,glycan array binding signal (z-score),Gal(b1-6)Gal,-0.208
same,glycan array binding signal (z-score),Gal3S(b1-3)GlcNAc,-0.209
same,glycan array binding signal (z-score),Gal3S(b1-4)Glc,-0.211
